Results on 20 molecules are retold here after PubChem BioAssay (NCI).

The structures appear in SMILES notation. Compounds without any hit were thinned out: in the full panel of roughly 79,000, 15% have a hit. Unmarked numbers belong to inactive results. Calls of active or inactive are those of the source. No stated cut-off is given here; in the data, active means growth inhibition above about 70%; inactive means the rest.

Assay [1] is described as follows: NCI Yeast Anticancer Drug Screen. Data for the rad50 strain (AID 155).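 Further: 0% = growth of vehicle-only cultures of the same strain.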 To be noted: S. cerevisiae rad50 strain growth inhibition, active compounds read high; at 50.0 µM unless noted. In short, it runs like this:
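Cells are treated with compound, grown, and their growth is then scored against vehicle-only cultures of the same repair-deficient yeast strain.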

Assay [2] can be described thus: NCI Yeast Anticancer Drug Screen. Data for the mec2-1 strain (AID 157). As to conditions: S. cerevisiae mec2-1 strain, active compounds read high; at 50.0 µM unless noted. Put shortly: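 Mutant yeast (mec2-1) grown with compound; growth inhibition relative to vehicle control reported.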
Assay [3] can be described thus: NCI Yeast Anticancer Drug Screen. Data for the sgs1 mgt1 strain (AID 161).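 Further: 0% = growth of cultures given vehicle only.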 To be noted: S. cerevisiae sgs1 mgt1 strain, active compounds read high; at 50.0 µM unless noted. Put shortly: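 Percent growth inhibition was derived by comparing compound-exposed mutant yeast with vehicle-exposed cultures. The strain carries alterations in DNA damage repair.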
Assay [4] is described as follows: NCI Yeast Anticancer Drug Screen. Data for the cln2 rad14 strain (AID 165).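 Further: 0% = growth equal to vehicle treated cultures.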 To be noted: S. cerevisiae cln2 rad14 strain, active compounds read high; at 50.0 µM unless noted. Put shortly:
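Readout is yeast growth inhibition versus vehicle-treated controls, using a strain with cln2 and rad14 alterations exposed to compound.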

Assay [5] in a line: NCI Yeast Anticancer Drug Screen. Data for the bub3 strain (AID 167). To be noted: S. cerevisiae bub3 mutant strain, active compounds read high; at 50.0 µM unless noted. In short, it runs like this: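 Part of a panel of yeast mutants defective in DNA damage repair or cell cycle regulation. Each strain is grown with compound, and inhibition is calculated relative to solvent-treated cultures.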

Assay [6] is described as follows: NCI Yeast Anticancer Drug Screen. Data for the mlh1 rad18 strain (AID 175). To be noted: S. cerevisiae mlh1 rad18 strain growth inhibition, active compounds read high; at 50.0 µM unless noted. In short, it runs like this: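 Genetically defined yeast (DNA repair-deficient) exposed to compounds; growth inhibition determined relative to vehicle.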

As for `C(=N\N(c1ccccc1)c1ccccc1)/C(c1ccccc1)c1ccccc1`, the growth inhibition in assay [1] is 2.55%; in assay [2], -3.2%; in assay [3] it was 1.9%; in assay [4] it was -3.95%; in assay [5] it was 2.2%; in assay [6] it was -4.35%.
Regarding `O=C1OC(/C=C/c2ccccc2)=NC/1=C\c1ccc2c(c1)OCO2`, the growth inhibition in assay [1] was -4.95%; in assay [2], 18.9%; in assay [3], -16.4%; in assay [4] it was -21.1%; in assay [5] it was -1.85%; in assay [6], -19.8%.
For `CC1(C)COC1(c1ccccc1)c1cccnc1` (stereo not given), the growth inhibition in assay [1] is -45.1%; in assay [2], -11.4%; in assay [3], -14.1%; in assay [4], -39.2%; in assay [5], 8.15%; in assay [6], -16.8%.
Regarding `COc1ccc2[nH]c3c(C)c4c(c(C)c3c2c1)CN(C)C=C4`, the growth inhibition in assay [1] is 45.6%; in assay [2], 48.2%; in assay [3], 62.7%; in assay [4], 21.2%; in assay [5], 65.8%; in assay [6], 8.95%.
For `COc1ccccc1OC(=O)c1ccccc1`, the growth inhibition in assay [1] is -27.4%; in assay [2], 7.4%; in assay [3], -22.8%; in assay [4] it was -9.1%; in assay [5], 11.5%; in assay [6], -5.35%.
With `CC(=O)c1cc2c(cc1O)oc1c(C)ccc(C)c12`, the growth inhibition in assay [1] was 20.8%; in assay [2], -3.4%; in assay [3] it was 5.55%; in assay [4], 18.2%; in assay [5], -29.7%; in assay [6], -13.8%.
As for `CC1(C)SC=C2C1=CSC2(C)C`, the growth inhibition in assay [1] was 0.2%; in assay [2] it was 2.1%; in assay [3] it was -6.35%; in assay [4] it was -26.2%; in assay [5], 4.6%; in assay [6] it was -3.65%.
For the molecule `OC1C(SCc2ccccc2)OCC2OC3(CCCCC3)OC21` (stereo not given), the growth inhibition was -5.1% in assay [1]; -5.7% in assay [2]; -9% in assay [3]; -5.9% in assay [4]; 1.75% in assay [5]; 9.45% in assay [6].
On to `CC(C)=CC1C(C(=O)Oc2ccccc2C(C)C)C1(C)C` (stereo not given), for which the growth inhibition was -3.8% in assay [1]; -11.2% in assay [2]; 2.6% in assay [3]; -22.6% in assay [4]; -27% in assay [5]; 4.6% in assay [6].
With `N#CC(C(=O)C(=O)Nc1nccs1)c1ccccc1` (stereo not given), the growth inhibition in assay [1] was 5.85%; in assay [2] it was -0.85%; in assay [3], 4.75%; in assay [4] it was 41.9%; in assay [5], 17.2%; in assay [6] it was 16%.
Turning to `CSCCC(Nc1ccc([N+](=O)[O-])cc1[N+](=O)[O-])C(=O)O` (stereo not given), the growth inhibition was 9.55% in assay [1]; 7.25% in assay [2]; 34.4% in assay [3]; 18.1% in assay [4]; 17.9% in assay [5]; -18.1% in assay [6].
For `O=c1oc2ccccc2cc1O`, the growth inhibition in assay [1] is -12.2%; in assay [2], -4.5%; in assay [3], -6%; in assay [4], -28.9%; in assay [5] it was -18.3%; in assay [6] it was 27.1%.
Consider `COc1ccc2oc3c(OC)c(OC)c(OC)cc3c(=O)c2c1`, for which the growth inhibition in assay [1] is -11.3%; in assay [2], -21.6%; in assay [3] it was -4.95%; in assay [4] it was 6%; in assay [5], 12.6%; in assay [6] it was -15.8%.
As to `O=C(O)C(F)(F)C(F)(F)C(F)(F)F`, the growth inhibition in assay [1] is 5.95%; in assay [2], -2.3%; in assay [3] it was -6.75%; in assay [4], 14.6%; in assay [5], 1.15%; in assay [6], 3.25%.
For the molecule `CCOC(=O)c1ccc(-c2ccc(Cl)cc2)[nH]1`, the growth inhibition in assay [1] was -7.3%; in assay [2] it was 0%; in assay [3] it was -3%; in assay [4] it was 2.45%; in assay [5], 34%; in assay [6] it was 3.2%.
As for `Nc1ccc2ncc(Nc3ccc(F)cc3)nc2c1`, the growth inhibition in assay [1] was 37.7%; in assay [2], -22.6%; in assay [3], 25.1%; in assay [4], 23.4%; in assay [5], 17.8%; in assay [6], 15.6%.
In the case of `COC(=O)C1Cc2c([nH]c3ccccc23)C=N1` (stereo not given), the growth inhibition is 65.3% in assay [1]; 31.2% in assay [2]; 55% in assay [3]; 45.5% in assay [4]; 14.8% in assay [5]; 62.6% in assay [6].
Take `C#CCOCC(CCl)OC(=O)Nc1ccccc1` (stereo not given): the growth inhibition in assay [1] was 14.7%; in assay [2], 47.1%; in assay [3], 11.6%; in assay [4] it was 11.8%; in assay [5] it was 14.7%; in assay [6], 84.4% (active).
Consider `O=[N+]([O-])c1ccc(N/N=C2/CC3CCC2C3)c([N+](=O)[O-])c1` (stereo not given), for which the growth inhibition in assay [1] is -4.3%; in assay [2] it was -21.4%; in assay [3], 0.8%; in assay [4], -7.05%; in assay [5], 5.6%; in assay [6] it was 0.55%.
On to `Cc1ncc(CO)c(/C=N\OCc2cccc(Cl)c2)c1O`, for which the growth inhibition in assay [1] is 31.1%; in assay [2] it was 16.3%; in assay [3], -1.5%; in assay [4], -1.95%; in assay [5], 17.1%; in assay [6], 9.2%.
